# Data published in PubChem BioAssay (NCATS).
# Where “and” joins values, the source holds several entries; their conditions need not be identical. Equal entries are not always repeated. Results filed as inconclusive are left out. The source holds several records for some structures; these can differ, active in one and inactive in another. A number with no mark means an inactive call. Calls of active or inactive are those of the source. The call rests on the fitted dose curve; in most records, active means well fitted inhibition curve with a large enough effect; inconclusive means small, poorly fitted or top-dose-only effect; inactive means flat fitted curve, though single readings scatter.
# Legend:
# Test in all cases: Cytotoxic Profiling of Annotated Libraries Using Quantitative High-Throughput Screening (AID 1296008); further: nearly all actives have a fitted effect of over 60% in size
# Conditions in all cases: Five cell lines viability, CellTiter-Glo ATP luminescence, 48-72 h; max response: active compounds read low
# CRL-7250 = normal cell line; tested on: CRL-7250
# In short: (§1)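 Compounds were pin-transferred onto cells and incubated 48 or 72 hr at 37 degree Celsius, 95% humidity. CellTiter-Glo was added, plates sat 10 min at room temperature, then ATP-coupled luminescence was imaged as the viability read-out.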
# HEK293 = tested on: HEK293
# In short: as §1
# HaCat = tested on: HaCat
# In short: as §1
# On the % scale 0 is the no-effect control and ±100 the full control effect; potency means the concentration at half of the fitted maximal effect.
smiles,measurement,setting,value
C#C[C@]1(O)CC[C@@H]2[C@@H]3CCc4cc(O)ccc4[C@H]3CC[C@@]21C,max response,CRL-7250,-14.3%
C[C@@H]1CC[C@@]2(OC1)OC1CC3C4CC=C5CC(O)CCC5(C)C4CCC3(C)C1[C@@H]2C (stereo partly specified),max response,CRL-7250,-6.42%
same,Potency,HEK293,10.5 µM (active)
CCCCOc1ccc(C(=O)Nc2ccc(F)cc2F)cc1,max response,CRL-7250,-1.1%
same,outcome,CRL-7250,inactive
same,max response,HEK293,2.49%
same,outcome,HaCat,inactive
c1ccc(CNc2nc(NCc3ccccc3)c3ccccc3n2)cc1,max response,CRL-7250,-7.33%
same,Potency,HEK293,14.8 µM (active)
Oc1ccc([C@@H]2Oc3ccc(O)cc3[C@@H]3CCC[C@@H]32)cc1,max response,CRL-7250,-17% and -0.0013%
same,Potency,HEK293,11.8 µM (active)
c1cc(N[C@@H]2CCNC2)nc(-c2cnc3ccc(-c4cn[nH]c4)cn23)c1,Potency,CRL-7250,11.8 µM (active)
C[C@H]1COc2c(N3CCN(C)CC3)c(F)cc3c(=O)c(C(=O)O)cn1c23,max response,CRL-7250,-8.35%
O=C(Nc1cc2cc[nH]c2cn1)c1ccccc1,Potency,CRL-7250,18.7 µM (active)
CCS(=O)(=O)Nc1ccc2[nH]c(O)c(C(=Nc3ccc(CN4CCCCC4)cc3)c3ccccc3)c2c1,Potency,CRL-7250,1.32 µM (active)
same,Potency,HEK293,0.743 µM (active)
CCNC(=O)Nc1ccc(-c2nc3c(c(N4CCOC[C@H]4C)n2)CCN(C2COC2)C3)cc1,Potency,CRL-7250,0.296 µM (active)
same,Potency,HEK293,0.743 µM (active)
C#Cc1cccc(Nc2ncnc3cc(OCCOC)c(OCCO)cc23)c1,Potency,CRL-7250,14.8 µM (active)
same,Potency,HEK293,16.6 µM (active)
N=c1ccn2c(n1)O[C@H]1[C@@H](O)[C@@H](CO)O[C@H]12,max response,CRL-7250,-13.3%
same,Potency,HEK293,4.18 µM (active)
Cn1cnc2c(F)c(Nc3ccc(Br)cc3F)c(C(=O)NOCCO)cc21,Potency,CRL-7250,23.5 µM (active) and 7.31 µM (active)
same,max response,HEK293,-7.34%
CN1CCc2c(c3ccccc3n2Cc2ccc(C(=O)NO)cc2)C1,max response,CRL-7250,-28.2% and -9.31%
O=C(O)c1ccc(Nc2ncc3c(n2)-c2ccc(Cl)cc2C(c2c(F)cccc2F)=NC3)cc1,max response,CRL-7250,0.615%
same,outcome,CRL-7250,inactive
same,Potency,HaCat,9.2 µM (active)
CCNC(=O)c1cc2c(-c3cc(OCCN4CCCC4)c(Cl)cc3Cl)nc(N)nc2s1,Potency,CRL-7250,4.69 µM (active)
same,Potency,HEK293,0.418 µM (active)
C=CC(=O)N1CCc2ccc(-n3c(=O)ccc4cnc5ccc(-c6cnn(C)c6)cc5c43)cc21,Potency,CRL-7250,3.72 µM (active)
CC(C)(N)c1ccc(-c2nc3ccccc3nc2-c2ccccc2)cc1,Potency,CRL-7250,0.0743 µM (active)
same,max response,CRL-7250,-8.83%
same,Potency,HEK293,0.059 µM (active)
same,max response,HaCat,-35.2% and -5.95%
CCCCC(=O)O[C@]1(C(=O)CO)[C@@H](C)C[C@H]2[C@@H]3CCC4=CC(=O)C=C[C@]4(C)[C@@]3(F)[C@@H](O)C[C@@]21C,outcome,CRL-7250,inactive
same,max response,HEK293,3.05%
O=c1[nH]c(=O)n([C@H]2C[C@@H](O)[C@@H](CO)O2)cc1F,Potency,CRL-7250,18.7 µM (active)
same,Potency,HEK293,0.0526 µM (active)
COc1cc(C=CC(=O)CC(=O)C=Cc2ccc(O)c(OC)c2)ccc1O,Potency,CRL-7250,34 µM (active)
same,Potency,HEK293,24.1 µM (active)
O=C1NCCc2[nH]c(-c3ccncc3)cc21,Potency,CRL-7250,7.43 µM (active)
Cn1c(Nc2ccc(C(F)(F)F)cc2)nc2cc(Oc3ccnc(-c4ncc(C(F)(F)F)[nH]4)c3)ccc21,Potency,CRL-7250,0.372 µM (active)
same,Potency,HEK293,26.4 µM (active)
NS(=O)(=O)OC[C@@H]1C[C@@H](n2ccc3c(N[C@H]4CCc5ccccc54)ncnc32)C[C@H]1O,Potency,CRL-7250,2.64 µM (active)
same,Potency,HEK293,0.526 µM (active)
COc1cc2ncnc(Nc3cccc(Br)c3)c2cc1OC,max response,CRL-7250,-23.5%
same,max response,HEK293,-29.7%
COC1=C2C[C@@H](C)C[C@H](OC)[C@@H](O)[C@@H](C)C=C(C)[C@H](OC(N)=O)[C@@H](OC)C=CC=C(C)C(=O)NC(=CC1=O)C2=O,Potency,CRL-7250,7.43 µM (active)
same,Potency,HEK293,4.69 µM (active)
Cc1ccc([N+](=O)[O-])cc1S(=O)(=O)N(C)N=Cc1cnc2ccc(Br)cn12,Potency,CRL-7250,0.0187 µM (active)
same,Potency,HEK293,0.0235 µM (active)
CCN(CC)CCNC(=O)c1c(C)[nH]c(C=C2C(=O)Nc3ccc(F)cc32)c1C,Potency,CRL-7250,0.34 µM (active)
same,Potency,HEK293,0.27 µM (active)
COc1cc(OC)cc(-c2ccc3ncc4ccc(=O)n(-c5ccc(N6CCNCC6)c(C(F)(F)F)c5)c4c3c2)c1,Potency,CRL-7250,10.5 µM (active)
same,Potency,HEK293,3.72 µM (active)
